In the supplement of paper PMC12024424:
Counter-ions that a name gives are not always drawn.

Test system: Staphylococcus aureus Sa2 (MRSA, cystic fibrosis isolate)
Assay: growth reduction vs untreated control (OD550); higher = stronger antibacterial activity
Conditions: 0.1 mM; 24 h
Experimental: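 Single-dose screen of the MedChem Express Drug Repurposing Library (0.1 mM, 1% DMSO) against planktonic MRSA S. aureus Sa2 (CF isolate) in TSB in 96-well plates, 37 °C aerobic, 24 h. Assays were run in triplicate and repeated twice.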

Row | SMILES | growth reduction [%]
1 | CCc1oc2ccccc2c1C(=O)c1cc(Br)c(O)c(Br)c1 [Benzbromarone] | 100
2 | Cc1ccc(C(=O)c2cc(O)c(O)c([N+](=O)[O-])c2)cc1 [Tolcapone] | 100
3 | Cc1ncc(NC(=O)c2ccc(CN3CCN(C)CC3)c(C(F)(F)F)c2)cc1Nc1nccc(-c2cccnc2)n1 [Flumatinib] | 100
4 | CN1CCN(c2ccc(C(=O)Nc3n[nH]c4ccc(Cc5cc(F)cc(F)c5)cc34)c(NC3CCOCC3)c2)CC1 [Entrectinib] | 100
5 | C[C@]1(O)C[C@@H](c2nc(-c3ccc4ccc(-c5ccccc5)nc4c3)c3c(N)nccn32)C1 [Linsitinib] | 100
6 | CC(C)(C)NC(=O)N[C@H](C(=O)N1C[C@H]2[C@@H]([C@H]1C(=O)NC(CC1CCC1)C(=O)C(N)=O)C2(C)C)C(C)(C)C (stereo not given in full) [Boceprevir] | 91.4
7 | Cc1c(CN(C)C(=O)/C=C/c2cnc3c(c2)CCC(=O)N3)oc2ccccc12 | 100
8 | C=C[C@@H]1C[C@]1(NC(=O)[C@@H]1C[C@@H]2CN1C(=O)[C@H](C(C)(C)C)NC(=O)O[C@@H]1C[C@H]1CCCCCc1nc3ccc(OC)cc3nc1O2)C(=O)NS(=O)(=O)C1CC1 [Grazoprevir hydrate] | 100
9 | CCCCCCCOc1ccc(CCC(N)(CO)CO)cc1C(F)(F)F [Amiselimod (hydrochloride)] | 100
10 | C[C@@H](OC[C@@]1(c2ccccc2)CC[C@]2(CCC(=O)N2)CN1)c1cc(C(F)(F)F)cc(C(F)(F)F)c1 [Rolapitant] | 100
11 | COc1cc(NS(C)(=O)=O)ccc1Nc1c2ccccc2nc2ccccc12 [Amsacrine (hydrochloride)] | 93.4
12 | CCCCCCCCCCCC[N+](C)(C)CCOc1ccccc1 [Domiphen (bromide)] | 100
13 | Oc1ccc2c(c1)CC[C@H](c1ccccc1)[C@@H]2c1ccc(OCCN2CCCC2)cc1 [Lasofoxifene (Tartrate)] | 98.2
14 | COc1cccc(OC)c1-c1cc(C(=O)NC2(C(=O)O)C3CC4CC(C3)CC2C4)nn1-c1ccnc2cc(Cl)ccc12 (stereo not given) [Meclinertant] | 100
15 | COc1cc2ncnc(Nc3ccc(F)c(Cl)c3)c2cc1NC(=O)/C=C/CN1CCCCC1 [Dacomitinib] | 100
16 | O=C(O)Cc1ccc(Cc2cc(-c3cccc(Cl)c3)nc(C(F)(F)F)c2)cc1 | 100
17 | CC(C)=CCC/C(C)=C/CC/C(C)=C/CSc1ccccc1C(=O)O [Salirasib] | 100
18 | CC(=O)O[C@@H]1CC[C@@]2(C)[C@@H](CC[C@]3(C)[C@@H]2C(=O)C=C2[C@@H]4[C@@H](C)[C@H](C)CC[C@]4(C)CC[C@]23C)[C@@]1(C)C(=O)O | 100
19 | COc1cc2c(Nc3ccc(Cl)c(Cl)c3F)ncnc2cc1OC[C@@H]1C[C@@H]2CN(C)C[C@@H]2C1 [Tesevatinib] | 100
20 | NC1=NCC2c3ccccc3Cc3ccccc3N12 (stereo not given) [Epinastine] | 100

Row | SMILES | growth reduction [%]
21 | C=C1C[C@H]2[C@@H]3CCC4=CC(=O)CC[C@@H]4[C@H]3CC[C@]2(C)[C@@]1(OC(C)=O)C(C)=O [Nestoron] | 93.2
22 | CC(C)/N=c1\cc2n(-c3ccc(Cl)cc3)c3ccccc3nc-2cc1Nc1ccc(Cl)cc1 [Clofazimine] | 100
23 | O/N=c1\cc(-c2cc3sccc3cn2)oc2ccc(CCCN3CCOCC3)cc12 [Foliglurax (monohydrochloride)] | 100
24 | C1CCC(C(CC2CCCCN2)C2CCCCC2)CC1 (stereo not given) [Perhexiline maleate] | 100
25 | C[C@H]1O[C@@H](n2cc(F)c(=O)[nH]c2=O)[C@H](O)[C@@H]1O [Doxifluridine] | 97.9
26 | CCCCCOc1ccccc1/C(=C\SC)n1ccnc1 [Neticonazole (hydrochloride)] | 100
27 | CN(C)C(=O)/C=C/CNCCOc1ccc(/C(=C(/CC(F)(F)F)c2ccccc2)c2ccc3[nH]nc(F)c3c2)cn1 | 100
28 | COc1cccc(Nc2ncnn3ccc(CN4CC[C@@H](N)[C@H](O)C4)c23)c1 | 92.5
29 | C=C1CC[C@H](O)C/C1=C/C=C1\CCC[C@]2(C)[C@@H]([C@H](C)/C=C/[C@H](C)C(C)C)CC[C@@H]12 [Vitamin D2] | 100
30 | OCCN1CCN(CCCN2c3ccccc3Sc3ccc(Cl)cc32)CC1 [Perphenazine] | 100
31 | CCOc1cc(CC(=O)N[C@@H](CC(C)C)c2ccccc2N2CCCCC2)ccc1C(=O)O [Repaglinide] | 96.9
32 | C[C@H](Nc1cc(-c2cnn(C)c2)cc(Nc2cnccn2)n1)c1ccc(F)cc1 [Ilginatinib (maleate)] | 100
33 | O=C(O)CNC(=O)c1c(=O)cc(CCc2ccccc2)n2[nH]cnc12 [Enarodustat] | 93.3
34 | O=C(NCc1c(F)cc(F)cc1F)c1cn2c(c(O)c1=O)C(=O)N1[C@H]3CC[C@H](C3)O[C@@H]1C2 [Bictegravir] | 100
35 | O=C(O)c1cc(-c2ccc(F)cc2F)ccc1O [Diflunisal] | 93.6
36 | CNC(=O)c1cc(Oc2ccc(NC(=O)Nc3ccc(Cl)c(C(F)(F)F)c3)cc2)ccn1 [Sorafenib] | 93.5
37 | CC(C)(C)Cn1c(N)nc2ccc(-c3[nH]c(C(C)(C)C)nc3-c3ccc(F)cc3)nc21 [Ralimetinib dimesylate] | 100
38 | COc1cccc2c1c(O)c(C(=O)N(C)c1ccc(C(F)(F)F)cc1)c(=O)n2C [Tasquinimod] | 92.4
39 | Nc1ccc2cc3ccc(N)cc3nc2c1 [Proflavine (hemisulfate)] | 100
40 | CC1=CC(=O)c2ccccc2C1=O [Menadione] | 96.7
